Test [1] can be described thus: S16 Schwann cell viability assay (CellTiter-Glo assay) (AID 624031). Note: nearly all actives have a fitted effect of over 70% in size. Note: potency is the fitted concentration of half-maximal effect. An outline of the steps: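 Following overnight culture in 10% FBS DMEM, parental S16 rat Schwann cells are dosed for 24 h at 37 °C. Viability is read as CellTiter-Glo luminescence and expressed as % activity relative to DMSO (0%) and no-cell wells.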
(In general: ATP-based viability assays read luminescence as a measure of living cells.)

The next test has as its system ATS95. Put plainly: qHTS profiling for inhibitors of Plasmodium falciparum proliferation (AID 504749). Note: nearly all actives have a fitted effect of over 60% in size. Note: potency is the fitted concentration of half-maximal effect. Particulars: P. falciparum in erythrocytes, SYBR Green DNA, 72 h; series mostly up to 12.8 µM. In outline:
(§1)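 In a 72 h erythrocytic culture (37 C, humidified, 5% CO2) at 2.5% hematocrit and 0.3% starting parasitemia, compounds were tested; SYBR Green I in detergent lysis buffer stained parasite DNA overnight.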
A general note: In qHTS, concentration-response curves come from the screen itself.

In a further test the test system is CP211. Described as above. Particulars: P. falciparum in erythrocytes, SYBR Green DNA, 72 h; series mostly up to 12.8 µM. An outline of the steps:
as §1

The test system of another test is CP256. Described as above. The note with it: P. falciparum in erythrocytes, SYBR Green DNA, 72 h; series mostly up to 12.8 µM. In outline:
as §1

The next test relates to CP266. The description is as above. The note with it: P. falciparum in erythrocytes, SYBR Green DNA, 72 h; series mostly up to 28.7 µM. An outline of the steps: as §1
For another test, the system named is CP297. The description is as above. Particulars: P. falciparum in erythrocytes, SYBR Green DNA, 72 h; series mostly up to 12.8 µM. In outline:
as §1

In another test the test system is CP325. The test is described as above. Particulars: P. falciparum in erythrocytes, SYBR Green DNA, 72 h; series mostly up to 12.8 µM. An outline of the steps:
as §1

For another test, the system named is DIV17. Described as above. The note with it: P. falciparum in erythrocytes, SYBR Green DNA, 72 h; series mostly up to 12.8 µM. An outline of the steps:
as §1

In a further test the test system is ECU. The test is described as above. Particulars: P. falciparum in erythrocytes, SYBR Green DNA, 72 h; series mostly up to 12.8 µM. In outline: as §1
A further test concerns FAB9. The description is as above. Particulars: P. falciparum in erythrocytes, SYBR Green DNA, 72 h; series mostly up to 12.8 µM. An outline of the steps: as §1
The test system of another test is ICS. The test is described as above. Particulars: P. falciparum in erythrocytes, SYBR Green DNA, 72 h; series mostly up to 12.8 µM. An outline of the steps: as §1
A further test concerns JCK. The test is described as above. The note with it: P. falciparum in erythrocytes, SYBR Green DNA, 72 h; series mostly up to 12.8 µM. In outline:
as §1

Another test has as its system PC15. The test is described as above. The note with it: P. falciparum in erythrocytes, SYBR Green DNA, 72 h; series mostly up to 12.8 µM. In outline:
as §1

In a further test the test system is PC26. Described as above. The note with it: P. falciparum in erythrocytes, SYBR Green DNA, 72 h; series mostly up to 12.8 µM. An outline of the steps: as §1
The test system of the next test is SC27B. Described as above. Particulars: P. falciparum in erythrocytes, SYBR Green DNA, 72 h; series mostly up to 12.8 µM. An outline of the steps: as §1
The next test concerns W2. Described as above. The note with it: P. falciparum in erythrocytes, SYBR Green DNA, 72 h; series mostly up to 12.8 µM. In outline:
as §1

The target in test [2] is Cytochrome P450 2C9 (Homo sapiens) (UniProt P11712). Put plainly: Cytochrome P450 family 2 subfamily C member 9 (CYP2C9) small molecule antagonists: luciferase biochemical (cell-free) qHTS assay (AID 1645842; active = well fitted curve in the direction sought with a large enough effect in the repeat runs; an effect the other way counts as inactive or inconclusive; note: nearly all actives have a fitted effect of over 55% in size). An outline of the steps: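 P450-Glo CYP2C9 system: proluciferin substrate with enzyme in mix containing 0.4% BSA, 10 min at room temperature, then NADPH regeneration solution added and incubated 1 h at 37C. Detection reagent stopped reaction; luminescence read after 20 min as RLU.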

In test [3] the target is Dual specificity protein kinase CLK4 (Homo sapiens) (UniProt Q9HAZ1). Put plainly: qHTS Assay for Inhibitors of CDC-like Kinase 4 (ADP-FP Assay) (AID 1795). Note: nearly all actives have a fitted effect of over 60% in size. Note: potency is the fitted concentration of half-maximal effect. In outline:
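Recombinant human Clk4 (6.25 nM) phosphorylated RS repeat peptide (100 uM) with 1 uM ATP in Tris pH 7.5/MgCl2/EGTA/DTT/Triton buffer for one hour. ADP was quantified by Transcreener competitive fluorescence polarization against an ADP calibration curve.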

A short description of test [4]: NCATS anti-infectives library activity on HEK293 viability as a counter-qHTS vs the C. elegans viability qHTS (AID 1745854).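 Note: HEK293 cells exposed to compounds for 24 hr before the viability read.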 In outline: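 Compound titrations (final up to 41.7 uM) were incubated with HEK293 cells for 24 hr at 37C under 5% CO2. Viable cells were quantified with CellTiter-Glo after 10 min at ambient temperature.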
For test [5], the target named is DNA repair nuclease/redox regulator APEX1 (Homo sapiens) (UniProt P27695). Put plainly: qHTS Validation Assay for Inhibitors of the Human Apurinic/apyrimidinic Endonuclease 1 (APE1) (AID 1705;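 note: TAMRA fluorescence gain over two minutes as APE1 cuts a quenched THF abasic duplex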). An outline of the steps:
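Human APE1 was preincubated with compound for 15 min at room temperature, then 50 nM (final) THF-abasic double-stranded DNA substrate bearing 5'-TAMRA and 3'-BHQ-2 was added. Incision-driven fluorescence rise (ex 525/em 598 nm) was read kinetically.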

SMILES strings stand for the structures. Inconclusive results are not listed. Calls of active or inactive are those of the source. Unless noted, calls come from the whole dose curve; as a rule, active = well fitted curve in the direction sought with a large enough effect; inconclusive = small, poorly fitted or top-dose-only effect, or another doubt; inactive = no such curve, though single readings can be large; an effect the other way counts as inactive or inconclusive.

Sequence of Dual specificity protein kinase CLK4 (Homo sapiens) (Q9HAZ1 whole entry, looked up): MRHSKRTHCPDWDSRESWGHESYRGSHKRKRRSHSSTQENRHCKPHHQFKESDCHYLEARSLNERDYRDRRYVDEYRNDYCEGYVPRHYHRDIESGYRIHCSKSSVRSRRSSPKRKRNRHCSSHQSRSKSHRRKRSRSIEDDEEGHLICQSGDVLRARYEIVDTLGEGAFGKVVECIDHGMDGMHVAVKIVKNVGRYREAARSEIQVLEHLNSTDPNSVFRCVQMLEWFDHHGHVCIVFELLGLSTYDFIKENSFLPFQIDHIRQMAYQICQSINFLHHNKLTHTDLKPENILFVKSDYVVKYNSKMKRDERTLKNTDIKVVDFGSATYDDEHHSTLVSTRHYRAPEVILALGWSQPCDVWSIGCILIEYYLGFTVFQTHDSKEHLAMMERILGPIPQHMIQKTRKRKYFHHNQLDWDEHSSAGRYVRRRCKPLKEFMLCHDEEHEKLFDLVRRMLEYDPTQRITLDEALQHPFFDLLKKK
Sequence of DNA repair nuclease/redox regulator APEX1 (Homo sapiens) (P27695 whole entry, looked up): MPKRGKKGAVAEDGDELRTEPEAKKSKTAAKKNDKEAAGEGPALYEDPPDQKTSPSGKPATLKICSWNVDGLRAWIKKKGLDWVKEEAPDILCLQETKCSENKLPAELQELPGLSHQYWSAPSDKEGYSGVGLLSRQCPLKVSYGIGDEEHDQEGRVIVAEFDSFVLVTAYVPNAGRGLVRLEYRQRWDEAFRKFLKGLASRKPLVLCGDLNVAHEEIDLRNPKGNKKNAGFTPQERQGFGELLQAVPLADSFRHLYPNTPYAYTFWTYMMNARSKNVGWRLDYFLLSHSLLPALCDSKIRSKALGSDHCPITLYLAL
Sequence of Cytochrome P450 2C9 (Homo sapiens) (P11712 whole entry, looked up): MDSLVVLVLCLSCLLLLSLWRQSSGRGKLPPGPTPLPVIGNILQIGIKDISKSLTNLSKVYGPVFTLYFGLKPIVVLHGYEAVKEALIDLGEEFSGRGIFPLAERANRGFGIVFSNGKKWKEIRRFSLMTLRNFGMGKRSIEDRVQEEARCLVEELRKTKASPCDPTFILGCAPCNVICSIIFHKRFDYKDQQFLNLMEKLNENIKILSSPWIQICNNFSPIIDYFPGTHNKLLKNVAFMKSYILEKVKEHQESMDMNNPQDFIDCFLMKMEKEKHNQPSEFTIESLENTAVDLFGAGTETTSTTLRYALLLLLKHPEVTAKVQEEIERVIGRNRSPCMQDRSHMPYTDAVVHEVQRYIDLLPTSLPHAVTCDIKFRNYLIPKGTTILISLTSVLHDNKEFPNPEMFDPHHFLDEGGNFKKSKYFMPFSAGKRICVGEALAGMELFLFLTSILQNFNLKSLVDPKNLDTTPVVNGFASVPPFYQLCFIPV

As to `COc1cc(/C=C/C(=O)/C=C(O)/C=C/c2ccc(O)c(OC)c2)ccc1O`, the Potency result (in test [1]; in the test with ATS95; in the test with CP211; in the test with CP256; in the test with CP266; in the test on CP325) was “inactive” in each case. The Potency entry with ECU, in the test on FAB9, with JCK, with PC15 and in the test on SC27B was “inactive” each time. Besides, the Potency with CP297 is 15.1 µM (active); in the test with DIV17, 12 µM (active); in the test with ICS, 10 µM (active); with PC26, 12 µM (active); in the test on W2 it was 15.1 µM (active).

As for `NC(Cc1ccc(O)c(O)c1)C(=O)O` (stereo not given), the Potency entry in [2] is “inactive”.

As to `COC(=O)c1c(C)cc(OC(=O)c2c(C)cc(O)c(C=O)c2O)c(C)c1O`, the Potency entry in [2] is “inactive”.

For `Cc1ccccc1-c1ccc2ncnc(N(C)Cc3ccco3)c2c1`, the Potency in test [3] is 12.6 µM (active).

Take `C[n+]1cccc(C(=O)[O-])c1`: in test [4], the result was inactive.

For `NC(=NCc1ccc(Cl)c(Cl)c1)NC(=O)c1nc(Cl)c(N)nc1N`, the compound was called inactive in test [5].

Regarding `Cc1cc(/C=C\c2ccc3cc(N(C)C)ccc3[n+]2C)c(C)n1-c1ccccc1`, the Potency was 15.5 µM (active) in test [1]; 1.58 µM (active) with ATS95; 1.81 µM (active) with CP211; 1.58 µM (active) in the test with CP256; 2.87 µM (active) in the test on CP266; 2.28 µM (active) in the test on CP297. Moreover, the Potency in the test on CP325 is 2.56 µM (active); in the test on DIV17 it was 3.61 µM (active); in the test with ECU, 2.51 µM (active); in the test with FAB9 it was 2 µM (active); with ICS, 0.562 µM (active); in the test on JCK it was 3.16 µM (active). Besides, the Potency in the test with PC15 was 3.55 µM (active); in the test with PC26, 3.61 µM (active); in the test with SC27B, 2.51 µM (active); in the test on W2 it was 0.128 µM (active).

Regarding `COc1ccc(/C=C/C(=O)O)cc1OC`, in [4], the compound was called inactive.

Turning to `CN1CCN(c2ncncc2-c2ccc(N(C)C)cc2)CC1`, the Potency entry in [3] was “inactive”.

Take `CC#C[C@]1(O)CC[C@H]2C3CCC4=CC(=O)CCC4=C3[C@@H](c3ccc(N(C)C)cc3)C[C@@]21C` (stereo not given in full): the outcome in test [5] was inactive.
